The list is not random: actives were taken first. Their share in the collection is about 4.1%.
CHT block – inhibits the human high affinity choline transporter; Q9GZV3; CHT-expressing cells, membrane potential dye, choline response; active compounds read low; B-score at 10 µM; 0.86% of 310,000 active;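 active = B-score over 3 SD under the library average, and starting fluorescence ratio not unusually high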;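 note: choline stimulus applied at its EC90 after an EC20 pre-addition; B-score computed on integrated fluorescence ratio after choline addition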
MEKK3 PB1 HTS – modulators (inhibitors or enhancers) of MEK5 binding to human MEKK3 PB1 domain. AID 1529. binding response (% of control), % at 10 µM. bead-based flow cytometry, Alexa488-MEK5 binding to MEKK3; actives lie on both sides; 0 = blocked by unlabeled MEK5, 100 = vehicle. 1.4% of 290,000 active. Q99759;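 active = binding response more than 3 SD above or below the average of its plate-row segment, actives on both sides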;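 note: Alexa488 bead fluorescence after subtracting the streptavidin-only scavenger bead signal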
Target sequence (Q99759 whole entry, looked up, the tested form may be a part): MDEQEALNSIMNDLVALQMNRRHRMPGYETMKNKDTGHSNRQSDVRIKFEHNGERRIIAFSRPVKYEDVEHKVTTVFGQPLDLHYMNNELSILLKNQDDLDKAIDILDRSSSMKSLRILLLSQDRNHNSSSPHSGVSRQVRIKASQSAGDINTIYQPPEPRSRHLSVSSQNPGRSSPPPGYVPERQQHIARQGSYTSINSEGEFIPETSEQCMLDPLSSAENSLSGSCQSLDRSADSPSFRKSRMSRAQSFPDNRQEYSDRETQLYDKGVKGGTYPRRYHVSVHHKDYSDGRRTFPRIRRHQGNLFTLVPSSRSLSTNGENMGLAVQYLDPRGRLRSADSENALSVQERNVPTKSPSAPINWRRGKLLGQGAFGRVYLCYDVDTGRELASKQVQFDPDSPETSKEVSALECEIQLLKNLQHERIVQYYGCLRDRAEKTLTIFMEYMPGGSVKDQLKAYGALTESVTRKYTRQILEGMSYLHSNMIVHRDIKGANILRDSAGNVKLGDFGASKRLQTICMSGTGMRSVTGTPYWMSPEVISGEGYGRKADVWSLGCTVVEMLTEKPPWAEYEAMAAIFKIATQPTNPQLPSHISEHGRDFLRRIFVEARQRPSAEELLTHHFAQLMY
Mot1-301 SUMO – blocks SUMOylation pathway, rescuing yeast Mot1-301 growth; S. cerevisiae Mot1-301 growth rescue, ATP luminescence, 38.5C; percent above DMSO median, 100 means doubled; growth rescue, % at 18.8 µM; 1% of 320,000 active;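 active = every valid replicate shows activation above 250% relative to neutral control wells; inactive = the rest, any valid replicate at or below 250%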
MEKK2 WT-MEK5 – raises or lowers MEK5 binding to wildtype human MEKK2 PB1 domain; Q9Y2U5; bead flow cytometry, Alexa488-MEK5 binding to MEKK2 WT; actives lie on both sides; binding response (% of control), % at 10 µM; 1.1% of 290,000 active; in the data active = binding response below about 67% or above about 130%
MEKK2mut PB1 HTS – signal of MEK5 binding to mutant human MEKK2 PB1 domain. AID 1530. 0.35% of 290,000 active. bead flow cytometry, Alexa488-MEK5 binding to MEKK2 mutant. percent response, % at 10 µM; in the data active = percent response above about 24%, passing the limit was not always enough
CHT PAM – allosterically activates the human high affinity choline transporter; AID 488977; 0.49% of 310,000 active; CHT-expressing cells, membrane potential dye, choline EC20; active compounds read high; LV-AA mutant CHT in HEK293 cells; Q9GZV3; B-score at 10 µM;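 active = initial fluorescence not abnormally high and integrated response B-score, plate-corrected, over 3 SD above library mean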
MEKK2wt confirm – raises or lowers MEK5 binding to wildtype human MEKK2, retest | shares compounds with MEKK3 PB1 HTS | bead flow cytometry, Alexa488-MEK5 binding to MEKK2 WT; actives lie on both sides | binding response (% of control), % at 10 µM | 2.4% of 5,900 active | AID 1892; in the data active = binding response below about 16% or above about 210%; inactive = in between
MEKK2mut confirm – signal of MEK5 binding to mutant human MEKK2, retest; 2% of 5,900 active; bead flow cytometry, Alexa488-MEK5 binding to MEKK2 mutant; AID 1893; percent response, % at 10 µM; shares compounds with MEKK3 PB1 HTS; in the data active = percent response mostly above about 71%, no sharp cut-off; inactive = mostly below about 38%;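 note: higher means compound restores mutant binding toward wildtype level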
MEKK3 confirm – MEKK3-MEK5 PB1 inhibition, single concentration confirmation. binding response (% of control), % at 10 µM. 1.8% of 5,900 active. shares compounds with MEKK3 PB1 HTS. bead flow cytometry, Alexa488-MEK5 binding to MEKK3; active compounds read low;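 active = binding response below 72% of control, or above a set upper limit, though filed actives all read lower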;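 note: lower values mean stronger disruption of MEK5 binding to MEKK3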
Hits are given with their value; - = inactive; . = not tested or not shown; [ ] = another dose, or the depositor's remark.

SMILES | CHT block | MEKK3 PB1 HTS | Mot1-301 SUMO | MEKK2 WT-MEK5 | MEKK2mut PB1 HTS | CHT PAM | MEKK2wt confirm | MEKK2mut confirm | MEKK3 confirm
CC(C)(C)c1ccc(C(=O)NCCC(=O)NCc2cccs2)cc1 | - | - | - | - | - | - | . | . | .
COC(=O)C1(c2ccccc2)NC(c2cccs2)C2C(=O)N(c3ccccc3)C(=O)C21 (centres undefined) | - | - | - | - | - | - | . | . | .
C=CCOC(=O)C1=C(C)Nc2ncnn2C1c1cccs1 (centres undefined) | - | - | - | - | - | - | . | . | .
C#CCOCCOCCOCCNc1nc(N2CCN(C(=O)[C@H](CCCCN)n3cc(CCCC)nn3)CC2)nc(N2CCN(C(=O)[C@H](CCCCN)n3cc(CCCC)nn3)CC2)n1 | - | - | - | 159.0 | - | - | - | - | -
S=C(Nc1ccccc1Cl)NC1CCN(Cc2ccccc2)CC1 | - | 69.0[inhibitor] | - | - | - | - | - | - | -
CCN(CC)c1ccc(C=Nc2ccccc2)c(O)c1 | - | - | - | - | - | - | . | . | .
COc1ccc(C(=O)Nc2cc([N+](=O)[O-])ccc2N2CCN(C)CC2)cc1 | - | - | - | - | - | - | . | . | .
CSc1cccc(N2CC(C(=O)Nc3cccc(S(=O)(=O)N4CCCC4)c3)CC2=O)c1 (centres undefined) | - | . | - | . | . | - | . | . | .
COc1ccc(C(=O)CSc2n[nH]c(C)n2)cc1[N+](=O)[O-] | - | 46[inhibitor] | - | - | - | - | - | - | -
Cc1ccc(-n2nc(C)cc2Nc2ncc(Cl)cc2Cl)cc1 | - | - | - | - | - | - | . | . | .
COc1cccc(CNCC(O)(c2ccc(Cl)cc2)c2ccc(Cl)cc2)c1 | - | - | - | 158.0 | - | - | - | - | -
COc1ccccc1NS(=O)(=O)c1cc(NC(=O)c2cnccn2)ccc1N1CCOCC1 | - | 58[inhibitor] | - | - | - | - | - | - | -
COc1ccc(OC)c(N2Cc3cc(C)c(C)cc3C2)c1 | - | 8.0[inhibitor] | - | 10[inhibitor] | - | - | - | - | -
CCc1ccc(NC(=S)N2CCC(NC(=O)c3ccccc3OC)CC2)cc1 | - | - | - | - | - | - | . | . | .
COC(=O)[C@]1(C)CCC[C@@]2(C)C3CC[C@@]4(C)C[C@]3(CCC21)CC(=O)N4C (some centres undefined) | . | . | - | . | . | . | . | . | .
COc1ccc(CCNC(=O)CCC(=O)N2CCOc3ccc(Cl)cc32)cc1OC | - | - | - | - | - | - | . | . | .
CN(N)C(=S)NCc1ccccc1 | - | 123 | - | - | - | - | - | - | -
Cc1ccccc1NC(=S)NNC(=O)c1cccnc1 | - | - | - | - | - | - | . | . | .
Cc1cccc(N2CCN(C(=O)Cc3cn(C)c4ccccc34)CC2)c1C | - | 130 | - | - | - | - | - | - | -
O=C(O)CCSc1nnc(SCC(=O)NCC(F)(F)F)s1 | - | - | . | - | - | - | . | . | .
O=C(c1ccccc1)c1cnc2ccc(Cl)cc2c1N1CCOCC1 | - | - | - | - | - | - | . | . | .
CCCn1c(=O)c(Br)cn(-c2ccccc2C)c1=O | - | - | - | - | - | - | . | . | .
CN(C)CCn1nnc2c(=O)oc3ccccc3c21 | - | 56[inhibitor] | - | . | - | - | - | - | -
CC1CCC(NC(=O)c2ccc(/C=C3\Oc4ccccc4N(C)C3=O)cc2)CC1 (centres undefined) | . | 139 | . | - | - | . | - | - | -
CCn1c(SCC(=O)N/N=C/C(C)=C/c2ccco2)nnc1-c1ccccc1 | - | - | - | - | - | - | . | . | .
SMILES | CHT block | MEKK3 PB1 HTS | Mot1-301 SUMO | MEKK2 WT-MEK5 | MEKK2mut PB1 HTS | CHT PAM | MEKK2wt confirm | MEKK2mut confirm | MEKK3 confirm
CCCNC(=O)C1CC(c2cccc(F)c2)=NO1 (centres undefined) | - | - | - | - | - | - | . | . | .
Cc1noc(C)c1C(=O)OCC(=O)Nc1ccccc1SCC#N | . | . | - | . | . | . | . | . | .
CCCNC(=O)c1ccc(N2CCC3(CC2)CC(c2cccc(Br)c2)=NO3)c(NC(=O)c2cccc(C)c2)c1 | - | . | - | . | . | - | . | . | .
CCOC(=O)C1=C(C)Nc2ccccc2N=C1NC(=O)c1cccc(S(=O)(=O)N(C)C)c1 | - | 3.0[inhibitor] | - | 3.0[inhibitor] | - | - | - | - | -
CCOCC(=O)Nc1ccc(C)c(Cl)c1 | - | 77[inhibitor] | - | - | - | - | - | - | -
O=C(NNC(=S)Nc1ccccc1)c1ccccc1[N+](=O)[O-] | - | 5.0[inhibitor] | - | 7.0[inhibitor] | - | - | - | - | -
COCCN(C(=S)Nc1cccc(OC)c1)C1CCN(C(C)C)CC1 | - | 137 | - | - | - | - | - | - | -
O=C(CN1C(=O)c2cccnc2Oc2ccc(Cl)cc21)N1CCCC1 | - | - | - | - | - | - | . | . | .
O=C1NCCO1 | - | . | - | . | . | - | . | . | .
CCCCOc1ccc(Cl)cc1Nc1nc(NCCO)nc(N2CCCC2)n1 | - | - | - | 141 | - | - | - | - | -
N/C(Cc1cccc2ccccc12)=N\OC(=O)Cc1cccs1 | - | 144 | - | - | - | - | - | - | -
Cc1nc([N+](=O)[O-])c(Br)n1CC(=O)c1ccc(F)cc1 | . | - | . | - | - | . | . | . | .
Cc1ncsc1CCC(=O)N1CCCC(Nc2ccc(C(C)C)cc2)C1 (centres undefined) | - | - | - | - | - | - | . | . | .
COc1cc2cc(CCCOC(=O)c3ccc4c(c3)OCO4)oc(=O)c2cc1OC | . | . | - | . | . | . | . | . | .
COc1ccc(S(=O)(=O)CC(=O)Nc2nnc(C(F)(F)F)s2)cc1 | - | - | - | - | - | - | . | . | .
O=C(Nc1ccnn1C1CCN(Cc2ccccc2F)CC1)C1CCCC1 | - | - | - | - | - | - | . | . | .
CCCn1c(CNC(=O)Cc2ccccc2)nc2ccccc21 | - | 32[inhibitor] | - | 38[inhibitor] | - | - | - | - | -
COc1ccc(C(=O)C[n+]2ccc(N(C)C)cc2)cc1 | - | 135 | - | - | - | - | - | - | -
CCCn1c(=O)c2[nH]c(-c3ccc(S(=O)(=O)O)cc3)nc2n(CCC)c1=O | - | . | - | . | . | - | . | . | .
CCOc1cc(CNCCO)cc(Br)c1OCc1ccc(Cl)cc1Cl | - | - | - | 212.0 | 51.0 | - | - | - | -
c1ccc(CN2CCC(Nc3nc(-c4cccnc4)nc4ccccc34)CC2)cc1 | - | - | . | 144 | - | - | - | - | -

Source: PubChem
